Reference: PubChem BioAssay AID1159580 (chemical genetic matrix, 2015)
The campaign covered roughly 5,500 compounds. About 2,000 (36%) were called active. Not shown: some 18% with an inconclusive outcome. Rule as the data show it: active = normalized growth mostly below about 0.91 (no sharp cut-off); inconclusive = no clear call, values can overlap the other calls; inactive = mostly above about 0.92. This is one part of the list.

Test: chemical genetic growth profiling, strain panel (AID 1159580);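 also: tested at 20 µM; growth read once vehicle control cultures reached saturation at 30 °C; 1 = growth at the plate median or of vehicle wells; lower values mean less growth of the strain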
Conditions: growth OD

Measured: normalized growth

CCC(=O)c1c(O)cc(O)cc1O
inactive: S. cerevisiae deletion strains, locus YKL009W, strain mrt4, active compounds read low 1.03 | S. cerevisiae deletion strains, locus YKL068W, active compounds read low 0.989 | S. cerevisiae deletion strains, locus YKL085W, strain MDH1 (second series), active compounds read low 0.986 | S. cerevisiae deletion strains, locus YKL085W, strain MDH1, active compounds read low 0.986 | S. cerevisiae deletion strains, locus YKL160W, strain elf1, active compounds read low 0.972 | S. cerevisiae deletion strains, locus YKL190W, strain CNB1, active compounds read low 1 | S. cerevisiae deletion strains, locus YKR001C, strain vps1, active compounds read low 0.959 | S. cerevisiae deletion strains, locus YKR026C, strain gcn3, active compounds read low 0.992 | S. cerevisiae deletion strains, locus YKR091W, strain srl3, active compounds read low 0.988 | S. cerevisiae deletion strains, locus YLL001W, strain dnm1, active compounds read low 0.99 | S. cerevisiae deletion strains, locus YLL026W, active compounds read low 0.999 | S. cerevisiae deletion strains, locus YLL041C, strain sdh2, active compounds read low 0.985 | S. cerevisiae deletion strains, locus YLR027C, strain aat2, active compounds read low 0.987 | S. cerevisiae deletion strains, locus YLR039C, strain RIC1, active compounds read low 0.938 | S. cerevisiae deletion strains, locus YLR058C, strain SHM2, active compounds read low 1 | S. cerevisiae deletion strains, locus YLR102C, strain apc9, active compounds read low 0.979 | S. cerevisiae deletion strains, locus YLR113W, strain HOG1, active compounds read low 0.974 | S. cerevisiae deletion strains, locus YLR221C, strain rsa3, active compounds read low 1.01 | S. cerevisiae deletion strains, locus YLR258W, strain gsy2, active compounds read low 0.996 | S. cerevisiae deletion strains, locus YLR262C, strain YPT6 (second series), active compounds read low 1.01 | S. cerevisiae deletion strains, locus YLR262C, strain YPT6, active compounds read low 0.991 | S. cerevisiae deletion strains, locus YLR268W, strain sec22, active compounds read low 0.968 | S. cerevisiae deletion strains, locus YLR320W, strain mms22, active compounds read low 1.01 | S. cerevisiae deletion strains, locus YLR330W, strain CHS5, active compounds read low 1 | S. cerevisiae deletion strains, locus YLR342W, strain FKS1 (second series), active compounds read low 1 | S. cerevisiae deletion strains, locus YLR342W, strain FKS1, active compounds read low 0.978 | S. cerevisiae deletion strains, locus YLR357W, strain rsc2, active compounds read low 0.968 | S. cerevisiae deletion strains, locus YLR370C, strain arc18, active compounds read low 0.981 | S. cerevisiae deletion strains, locus YLR371W, strain rom2, active compounds read low 0.982 | S. cerevisiae deletion strains, locus YLR384C, strain iki3, active compounds read low 0.98 | S. cerevisiae deletion strains, locus YLR418C, strain cdc73, active compounds read low 0.94 | S. cerevisiae deletion strains, locus YML016C, strain PPZ1, active compounds read low 0.999 | S. cerevisiae deletion strains, locus YML032C, strain rad52, active compounds read low 0.981 | S. cerevisiae deletion strains, locus YML120C, strain ndi1, active compounds read low 0.991 | S. cerevisiae deletion strains, locus YML124C, strain tub3, active compounds read low 0.978 | S. cerevisiae deletion strains, locus YMR058W, strain fet3, active compounds read low 0.978 | S. cerevisiae deletion strains, locus YMR078C, strain ctf18, active compounds read low 0.976 | S. cerevisiae deletion strains, locus YMR125W, strain sto1, active compounds read low 0.985 | S. cerevisiae deletion strains, locus YMR129W, active compounds read low 0.988 | S. cerevisiae deletion strains, locus YMR205C, strain PFK2, active compounds read low 0.998 | S. cerevisiae deletion strains, locus YMR223W, strain ubp8, active compounds read low 0.978 | S. cerevisiae deletion strains, locus YMR231W, strain pep5, active compounds read low 0.991 | S. cerevisiae deletion strains, locus YMR263W, strain SAP30, active compounds read low 1.01 | S. cerevisiae deletion strains, locus YMR307W, strain GAS1, active compounds read low 1.01 | S. cerevisiae deletion strains, locus YNL067W, strain RPL9B, active compounds read low 1.01 | S. cerevisiae deletion strains, locus YNL071W, strain lat1, active compounds read low 0.995 | S. cerevisiae deletion strains, locus YNL128W, strain TEP1, active compounds read low 1.01 | S. cerevisiae deletion strains, locus YNL153C, strain GIM3, active compounds read low 1.02 | S. cerevisiae deletion strains, locus YNL183C, strain NPR1, active compounds read low 0.953 | S. cerevisiae deletion strains, locus YNL209W, strain ssb2, active compounds read low 0.992 | S. cerevisiae deletion strains, locus YNL233W, strain BNI4, active compounds read low 0.988 | S. cerevisiae deletion strains, locus YNL248C, strain rpa49, active compounds read low 1 | S. cerevisiae deletion strains, locus YNL250W, strain rad50, active compounds read low 0.981 | S. cerevisiae deletion strains, locus YNL271C, strain bni1, active compounds read low 0.979 | S. cerevisiae deletion strains, locus YNL298W, strain CLA4, active compounds read low 0.973 | S. cerevisiae deletion strains, locus YNL307C, strain MCK1, active compounds read low 0.991 | S. cerevisiae deletion strains, locus YNL322C, strain KRE1 (second series), active compounds read low 0.97 | S. cerevisiae deletion strains, locus YNL322C, strain KRE1, active compounds read low 1.01 | S. cerevisiae deletion strains, locus YNR049C, strain mso1, active compounds read low 0.987 | S. cerevisiae deletion strains, locus YNR052C, strain pop2, active compounds read low 0.983 | S. cerevisiae deletion strains, locus YOL006C, strain TOP1, active compounds read low 1.12 | S. cerevisiae deletion strains, locus YOL012C, strain htz1 0.785 | S. cerevisiae deletion strains, locus YOL147C, strain pex11, active compounds read low 0.97 | S. cerevisiae deletion strains, locus YOR001W, strain rrp6, active compounds read low 1.02 | S. cerevisiae deletion strains, locus YOR061W, strain CKA2, active compounds read low 1.01 | S. cerevisiae deletion strains, locus YOR069W, strain VPS5, active compounds read low 1 | S. cerevisiae deletion strains, locus YOR070C, strain gyp1, active compounds read low 0.985 | S. cerevisiae deletion strains, locus YOR080W, strain dia2, active compounds read low 0.981 | S. cerevisiae deletion strains, locus YOR083W, strain WHI5, active compounds read low 0.983 | S. cerevisiae deletion strains, locus YOR106W, strain vam3, active compounds read low 0.987 | S. cerevisiae deletion strains, locus YOR136W, strain idh2, active compounds read low 0.984 | S. cerevisiae deletion strains, locus YOR144C, strain elg1, active compounds read low 0.986 | S. cerevisiae deletion strains, locus YOR184W, strain ser1, active compounds read low 0.992 | S. cerevisiae deletion strains, locus YOR231W, strain MKK1, active compounds read low 1.01 | S. cerevisiae deletion strains, locus YOR265W, strain rbl2, active compounds read low 0.982 | S. cerevisiae deletion strains, locus YOR270C, strain vph1, active compounds read low 1.04 | S. cerevisiae deletion strains, locus YOR290C, strain snf2, active compounds read low 0.973 | S. cerevisiae deletion strains, locus YOR316C, strain cot1, active compounds read low 0.984 | S. cerevisiae deletion strains, locus YPL051W, strain arl3, active compounds read low 0.973 | S. cerevisiae deletion strains, locus YPL055C, strain LGE1, active compounds read low 1.02 | S. cerevisiae deletion strains, locus YPL078C, strain atp4, active compounds read low 0.996 | S. cerevisiae deletion strains, locus YPL106C, strain sse1, active compounds read low 0.938 | S. cerevisiae deletion strains, locus YPL240C, strain hsp82, active compounds read low 0.991 | S. cerevisiae deletion strains, locus YPL241C, strain CIN2, active compounds read low 0.996 | S. cerevisiae deletion strains, locus YPL256C, strain CLN2, active compounds read low 0.997 | S. cerevisiae deletion strains, locus YPR119W, strain clb2, active compounds read low 0.971 | S. cerevisiae deletion strains, locus YPR141C, strain kar3, active compounds read low 0.974 | S. cerevisiae deletion strains, locus YPR163C, strain tif3, active compounds read low 0.991 | S. cerevisiae deletion strains, locus YPR167C, strain met16, active compounds read low 0.98 | S. cerevisiae deletion strains, strain wtn01, active compounds read low 0.978 | S. cerevisiae strains, strain wild type, active compounds read low 1.01
